# Assay results reported in PubChem BioAssay.
# Target: Torsin-1A (Homo sapiens) (UniProt O14656)
# Assay: small-molecule binders of mutant TOR1A in lysate, primary screen, cell lysate, small-molecule microarray, COS7 lysate, 635/667 nm fluorescence (AID 1150);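 note: score pools 667 nm emission and signal to noise measuring lysate protein binding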
# Conditions: COS7 hTOR1A mutant lysate, 635 nm fluorescence, higher = more signal
# Chain of Torsin-1A (Homo sapiens) (O14656 whole entry, looked up): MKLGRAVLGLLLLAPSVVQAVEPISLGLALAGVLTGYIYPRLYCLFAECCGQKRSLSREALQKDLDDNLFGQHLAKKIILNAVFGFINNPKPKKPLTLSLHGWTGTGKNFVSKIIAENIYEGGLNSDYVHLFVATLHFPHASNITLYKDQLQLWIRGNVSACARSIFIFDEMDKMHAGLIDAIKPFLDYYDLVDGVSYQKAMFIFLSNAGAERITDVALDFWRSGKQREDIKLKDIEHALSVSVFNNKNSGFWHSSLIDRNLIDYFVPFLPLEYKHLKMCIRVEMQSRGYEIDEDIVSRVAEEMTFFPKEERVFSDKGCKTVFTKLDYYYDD
row,Compound,composite z-score
1,CCOC(=O)C[C@H]1[C@H](OC(=O)c2ccccc2-c2ccccc2)[C@@H](NC(=O)c2ccc3ccccc3c2)c2cc(OCCCO)ccc2N1C(=O)c1ccccc1,0.472
2,O=C1OCCC=C[C@H]2OC34C=CCN(Cn5nnc6ccccc65)C(=O)[C@H]3N(CCCO)C(=O)[C@@H]4C12 (stereo partly drawn),-2.04
3,O=C(C1N=C(c2ccc(OCCCO)cc2)N(c2ccccc2)O1)N1CCCCC1 (stereo not drawn),0.854
4,CCCCC[C@H]1OC[C@@]23C=C(Br)[C@@H](CC12)[C@@]1(CO1)C3=O (stereo partly drawn),-0.424
5,C=CC[C@]1(C(=O)N2CCCCC2)N=C(c2ccc(OCCCO)cc2)O[C@H]1c1ccccc1CN=[N+]=[N-],0.361
6,COCCCNC(=O)[C@@H]1c2ccccc2C(=O)N(C(C)C)[C@H]1c1ccc(CO)cc1,0.0072
7,CCCCN1CC=CC23O[C@@H]4/C=C\CCC(C)OC(=O)C4[C@H]2C(=O)N(CCCO)[C@@H]3C1=O (stereo partly drawn),-1.15
8,CN(C)C(=O)[C@]1(CCC(=O)OC(C)(C)C)N=C(c2ccc(OCCCO)cc2)O[C@@H]1c1ccccc1CN=[N+]=[N-],1.24
9,C=CCNC(=O)[C@@H]1[C@H]2C(=O)O[C@H](c3ccccc3)[C@H](c3ccccc3)N2[C@H](c2ccc(OCCO)cc2)[C@@]12C(=O)N(C(=O)OCCOC)c1ccc(C#Cc3ccc(OC)cc3)cc12,-0.0165
10,CCCN1C(=O)[C@@]2(Cc3ccccc31)N=C(c1ccc(OCCCO)cc1)O[C@H]2c1ccccc1,1.34
11,CC1CC/C=C\[C@H]2OC34C=CCN(Cc5ccccc5)C(=O)[C@H]3N(C(CO)C(C)C)C(=O)[C@@H]4C2C(=O)O1 (stereo partly drawn),-0.741
12,C=C(COC)/C(=C/C[C@H](OC(=O)c1ccncc1)c1ccc(CO)o1)c1cnc2ccccc2c1,0.732
13,COc1ccc(C#Cc2ccc3c(c2)[C@]2(C(=O)N3)[C@H](c3ccc(O)cc3)N3[C@H](c4ccccc4)[C@H](c4ccccc4)OC(=O)[C@H]3[C@@H]2C(=O)Nc2nc3ccccc3s2)cc1,0.168
14,[N-]=[N+]=Nc1ccccc1C[C@@]1(C(=O)N2CCOCC2)N=C(c2ccc(OCCCO)cc2)O[C@@H]1c1ccccc1,0.53
15,C=C[C@@H](CO)N(Cc1ccc(OC)cc1)S(=O)(=O)c1ccc(Br)cc1,1.13
16,COc1ccc(CCNC(=O)[C@@]2(Sc3ccc(C)cc3)CC(=O)N(Cc3ccccc3C(F)(F)F)[C@@H]2c2ccc(CO)cc2I)cc1,-0.702
17,CCOC(=O)C[C@H]1[C@H](OC(=O)c2ccccc2-c2ccccc2)[C@@H](NC(=O)c2ccc3ccccc3n2)c2cc(OCCCO)ccc2N1C(=O)Cc1ccc(OC)cc1,0.0746
18,C=CCN1Cc2ccccc2[C@@H]2OC(c3ccc(OCCCO)cc3)=N[C@]2(CC=C)C1=O,0.966
19,O=C(Cc1ccccc1)[C@H]1C2C=CCCC(c3ccccc3)=C2CN1Cc1ccccc1 (stereo partly drawn),-0.412
20,C=CC[C@@]1(C(=O)NCCCOC)N=C(c2ccc(OCCCO)cc2)O[C@@H]1c1ccccc1N=[N+]=[N-],-0.112
21,COc1cccc(C)c1NC(=O)O[C@H]1[C@H](OC(=O)Nc2ccc3c(c2)OCO3)[C@@H](OC(=O)Nc2ccc3c(c2)OCO3)[C@@H](OC)O[C@@H]1CO,1.19
22,C=CCC(OC(C)=O)[C@@H]1[C@@H](N(Cc2ccc(-c3ccccc3)cc2)C(=O)c2ccc(-c3ccccc3)cc2)c2cc(OCCCO)ccc2N1C(=O)c1ccc2ccccc2c1 (stereo partly drawn),-0.0178
23,COC(=O)C(CC#Cc1ccc2c(c1)[C@]1(C(=O)N2)[C@H](c2ccc(O)cc2)N2[C@H](c3ccccc3)[C@H](c3ccccc3)OC(=O)[C@H]2[C@@H]1C(=O)NC[C@H](O)c1ccccc1)C(=O)OC,0.276
24,COc1cccc(C)c1NC(=O)O[C@H]1[C@H](OC(=O)Nc2ccccc2-c2ccccc2)[C@H](OC(=O)Nc2ccccc2-c2ccccc2)[C@@H](OC)O[C@@H]1CO,0.455
25,CCCCC(CC)C(O)C1C=CC2C(=O)N(c3ccccc3)C(=O)C2N1Nc1ccccc1F (stereo not drawn),0.663
26,C=CC[C@]1(C(=O)N2CCOCC2)COC(c2ccc(OCCCO)cc2)=N1,2.16
27,CCOC(=O)C[C@H]1[C@H](OC(=O)Cc2ccc3c(c2)OCO3)[C@@H](NC(=O)C2CCCCC2)c2cc(OCCCO)ccc2N1C(=O)c1ccccc1,0.0914
28,O=C1O[C@@H](c2ccccc2)[C@@H](c2ccccc2)N2[C@@H](c3ccc(O)cc3)[C@]3(C(=O)Nc4ccc(C#CCCO)cc43)[C@@H](C(=O)N3CCN(c4ncccn4)CC3)[C@H]12,0.967
